Experimental data from the supplement of paper PMC10849652.
Of roughly 7,900 targets only a part is listed; those with a hit were picked by preference. About 0.6% of all pairs of compound and target were hits.

Compound: c1cn2cc(-c3ccc4cn[nH]c4c3)nc(Nc3ccc(N4CCOCC4)cc3)c2n1 [entospletinib]
Assay: log2 fold change, soluble protein after heating vs DMSO (PISA); higher = thermal stabilisation; K562 cells, 10 uM, 30 min; active = over 0.2 and 3.5 SD of the protein, either way, in both replicates (recomputed)
Outline: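 Soluble protein was quantified by TMTpro 16plex LC-MS/MS after channel sums were equalised. It was obtained as the supernatant after 21,000xg for 90 min from pooled aliquots of K562 cells (2×10^6 cells/mL, 10 μM compound, 30 min) heated for 3 min across 48°C-58°C and extracted in PBS with 0.5% NP-40 at 4°C. Thermal stability values are relative to control samples and come from duplicates. They are given as log2 fold changes.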

Chain of UniProt P50570 (P50570 whole entry, looked up): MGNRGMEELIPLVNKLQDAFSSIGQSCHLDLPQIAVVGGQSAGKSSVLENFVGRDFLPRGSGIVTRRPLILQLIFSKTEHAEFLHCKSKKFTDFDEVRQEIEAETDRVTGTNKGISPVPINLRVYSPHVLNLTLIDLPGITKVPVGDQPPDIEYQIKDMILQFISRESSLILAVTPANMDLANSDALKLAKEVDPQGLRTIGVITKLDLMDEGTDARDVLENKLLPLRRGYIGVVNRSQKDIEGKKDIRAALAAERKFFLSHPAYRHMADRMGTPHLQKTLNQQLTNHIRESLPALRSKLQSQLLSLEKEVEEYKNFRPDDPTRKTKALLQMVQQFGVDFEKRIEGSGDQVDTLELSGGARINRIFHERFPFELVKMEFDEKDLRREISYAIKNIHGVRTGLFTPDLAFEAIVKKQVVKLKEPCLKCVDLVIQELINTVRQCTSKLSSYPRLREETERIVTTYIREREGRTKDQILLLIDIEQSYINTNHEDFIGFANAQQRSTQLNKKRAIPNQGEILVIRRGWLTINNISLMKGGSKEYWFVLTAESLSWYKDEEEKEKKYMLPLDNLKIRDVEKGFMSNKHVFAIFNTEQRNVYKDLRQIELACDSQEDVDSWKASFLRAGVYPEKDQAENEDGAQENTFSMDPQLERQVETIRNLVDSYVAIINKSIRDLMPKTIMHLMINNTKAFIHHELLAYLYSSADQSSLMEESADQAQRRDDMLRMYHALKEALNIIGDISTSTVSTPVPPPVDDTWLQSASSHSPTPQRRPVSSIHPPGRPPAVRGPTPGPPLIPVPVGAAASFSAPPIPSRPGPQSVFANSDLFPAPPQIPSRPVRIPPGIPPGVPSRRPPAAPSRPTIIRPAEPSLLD
Chain of UniProt Q96GG9 (Q96GG9 whole entry, looked up): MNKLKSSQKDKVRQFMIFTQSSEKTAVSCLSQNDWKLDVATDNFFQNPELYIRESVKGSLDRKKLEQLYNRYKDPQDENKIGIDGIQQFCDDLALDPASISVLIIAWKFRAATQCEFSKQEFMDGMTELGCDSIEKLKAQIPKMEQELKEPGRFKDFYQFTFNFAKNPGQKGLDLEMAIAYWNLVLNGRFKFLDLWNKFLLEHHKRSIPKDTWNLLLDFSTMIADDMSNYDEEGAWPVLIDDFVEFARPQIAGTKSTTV
Chain of UniProt P32519 (P32519 whole entry, looked up): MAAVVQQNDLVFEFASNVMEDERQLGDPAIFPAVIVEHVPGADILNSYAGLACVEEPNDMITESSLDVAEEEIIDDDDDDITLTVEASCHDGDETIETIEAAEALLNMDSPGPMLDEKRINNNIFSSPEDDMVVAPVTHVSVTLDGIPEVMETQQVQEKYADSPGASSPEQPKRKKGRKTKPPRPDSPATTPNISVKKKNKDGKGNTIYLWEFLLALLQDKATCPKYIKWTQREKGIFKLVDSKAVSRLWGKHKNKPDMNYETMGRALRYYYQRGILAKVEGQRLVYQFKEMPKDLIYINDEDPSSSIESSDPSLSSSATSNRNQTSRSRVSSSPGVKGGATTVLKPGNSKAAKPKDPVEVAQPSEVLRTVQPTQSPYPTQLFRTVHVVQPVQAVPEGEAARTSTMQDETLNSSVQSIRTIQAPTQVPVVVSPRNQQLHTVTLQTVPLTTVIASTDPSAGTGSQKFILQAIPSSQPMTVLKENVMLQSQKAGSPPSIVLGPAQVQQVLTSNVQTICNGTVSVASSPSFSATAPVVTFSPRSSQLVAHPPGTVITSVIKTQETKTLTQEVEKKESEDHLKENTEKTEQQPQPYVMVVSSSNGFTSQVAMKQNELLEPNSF
Chain of UniProt Q9UBR2 (Q9UBR2 whole entry, looked up): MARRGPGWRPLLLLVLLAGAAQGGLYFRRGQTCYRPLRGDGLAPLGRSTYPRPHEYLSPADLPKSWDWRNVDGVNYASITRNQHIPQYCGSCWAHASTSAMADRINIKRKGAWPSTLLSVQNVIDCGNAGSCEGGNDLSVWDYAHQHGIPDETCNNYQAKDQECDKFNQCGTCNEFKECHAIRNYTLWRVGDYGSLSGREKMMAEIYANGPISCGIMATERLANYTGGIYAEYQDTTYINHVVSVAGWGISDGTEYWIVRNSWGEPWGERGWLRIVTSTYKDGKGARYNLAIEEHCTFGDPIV
Chain of UniProt Q14320 (Q14320 whole entry, looked up): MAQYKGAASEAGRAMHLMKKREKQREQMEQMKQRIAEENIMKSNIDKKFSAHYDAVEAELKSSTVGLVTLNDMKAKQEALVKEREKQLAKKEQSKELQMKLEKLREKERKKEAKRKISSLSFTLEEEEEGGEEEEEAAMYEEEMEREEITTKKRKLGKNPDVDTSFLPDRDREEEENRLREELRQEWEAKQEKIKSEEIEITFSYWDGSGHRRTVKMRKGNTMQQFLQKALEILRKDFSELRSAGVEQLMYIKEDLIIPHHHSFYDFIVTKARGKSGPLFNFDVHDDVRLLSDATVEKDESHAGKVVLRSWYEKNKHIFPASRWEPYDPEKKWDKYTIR
Chain of UniProt O00148 (O00148 whole entry, looked up): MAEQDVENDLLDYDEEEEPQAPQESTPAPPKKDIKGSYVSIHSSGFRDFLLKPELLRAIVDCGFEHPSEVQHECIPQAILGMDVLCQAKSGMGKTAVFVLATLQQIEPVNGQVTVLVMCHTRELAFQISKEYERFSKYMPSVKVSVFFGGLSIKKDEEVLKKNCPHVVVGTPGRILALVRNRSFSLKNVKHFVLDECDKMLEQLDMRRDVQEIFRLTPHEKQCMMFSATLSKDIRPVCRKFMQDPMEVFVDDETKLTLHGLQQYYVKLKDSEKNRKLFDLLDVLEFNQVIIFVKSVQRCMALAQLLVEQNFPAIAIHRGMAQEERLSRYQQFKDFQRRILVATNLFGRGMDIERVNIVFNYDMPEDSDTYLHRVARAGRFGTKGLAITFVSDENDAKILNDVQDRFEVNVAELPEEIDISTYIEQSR
Chain of UniProt Q01780 (Q01780 whole entry, looked up): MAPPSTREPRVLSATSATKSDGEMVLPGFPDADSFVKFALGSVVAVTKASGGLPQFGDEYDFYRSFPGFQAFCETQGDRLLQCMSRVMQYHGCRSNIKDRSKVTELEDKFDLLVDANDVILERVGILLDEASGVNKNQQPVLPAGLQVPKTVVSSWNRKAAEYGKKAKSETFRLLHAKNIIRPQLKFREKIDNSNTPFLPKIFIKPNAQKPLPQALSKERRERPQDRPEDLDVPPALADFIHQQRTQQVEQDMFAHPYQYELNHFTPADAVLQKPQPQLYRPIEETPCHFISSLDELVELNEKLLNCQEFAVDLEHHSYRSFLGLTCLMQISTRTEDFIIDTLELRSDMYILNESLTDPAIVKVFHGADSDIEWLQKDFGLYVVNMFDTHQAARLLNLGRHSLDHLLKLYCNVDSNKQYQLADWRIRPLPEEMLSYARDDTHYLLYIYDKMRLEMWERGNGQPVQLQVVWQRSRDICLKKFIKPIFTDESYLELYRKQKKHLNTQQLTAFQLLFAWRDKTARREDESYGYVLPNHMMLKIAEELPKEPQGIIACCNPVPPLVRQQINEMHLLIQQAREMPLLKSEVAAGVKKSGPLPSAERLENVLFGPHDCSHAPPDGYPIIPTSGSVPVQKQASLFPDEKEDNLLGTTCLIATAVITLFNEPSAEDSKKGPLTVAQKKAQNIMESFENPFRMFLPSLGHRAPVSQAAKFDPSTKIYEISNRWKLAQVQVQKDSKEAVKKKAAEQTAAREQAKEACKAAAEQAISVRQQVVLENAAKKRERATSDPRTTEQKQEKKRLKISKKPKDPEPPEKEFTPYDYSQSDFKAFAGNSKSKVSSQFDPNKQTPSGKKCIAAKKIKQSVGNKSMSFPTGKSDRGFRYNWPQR
Chain of UniProt O00471 (O00471 whole entry, looked up): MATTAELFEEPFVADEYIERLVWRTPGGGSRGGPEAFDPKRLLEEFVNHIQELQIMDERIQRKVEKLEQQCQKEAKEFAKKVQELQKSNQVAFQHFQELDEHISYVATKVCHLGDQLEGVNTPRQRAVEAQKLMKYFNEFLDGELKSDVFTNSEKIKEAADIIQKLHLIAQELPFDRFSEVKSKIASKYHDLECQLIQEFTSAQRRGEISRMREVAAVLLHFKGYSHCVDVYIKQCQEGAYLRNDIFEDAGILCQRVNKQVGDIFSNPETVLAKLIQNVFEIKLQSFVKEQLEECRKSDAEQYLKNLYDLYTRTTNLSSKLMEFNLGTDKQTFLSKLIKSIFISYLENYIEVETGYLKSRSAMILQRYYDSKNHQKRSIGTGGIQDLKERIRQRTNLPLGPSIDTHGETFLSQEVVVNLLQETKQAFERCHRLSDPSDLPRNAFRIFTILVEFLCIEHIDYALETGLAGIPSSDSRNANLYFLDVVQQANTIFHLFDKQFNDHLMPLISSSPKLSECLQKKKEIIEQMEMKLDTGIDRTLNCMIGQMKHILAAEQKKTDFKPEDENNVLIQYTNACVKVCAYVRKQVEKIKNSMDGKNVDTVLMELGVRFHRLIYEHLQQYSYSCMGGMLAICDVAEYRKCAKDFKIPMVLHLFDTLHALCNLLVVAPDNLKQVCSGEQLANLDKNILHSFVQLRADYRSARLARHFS
Chain of UniProt Q9H773 (Q9H773 whole entry, looked up): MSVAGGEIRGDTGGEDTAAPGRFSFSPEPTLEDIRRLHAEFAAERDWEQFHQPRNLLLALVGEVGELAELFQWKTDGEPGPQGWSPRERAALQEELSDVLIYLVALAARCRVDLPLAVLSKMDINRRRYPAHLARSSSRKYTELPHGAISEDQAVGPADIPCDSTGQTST
Chain of UniProt P23919 (P23919 whole entry, looked up): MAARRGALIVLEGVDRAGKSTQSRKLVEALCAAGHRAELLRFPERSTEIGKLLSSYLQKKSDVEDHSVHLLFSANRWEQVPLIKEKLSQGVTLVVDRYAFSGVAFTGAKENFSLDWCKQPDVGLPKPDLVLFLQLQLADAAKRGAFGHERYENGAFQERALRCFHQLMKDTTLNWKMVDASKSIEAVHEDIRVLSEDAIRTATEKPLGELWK

log2 fold change, inactive:
DOHH (UniProt Q9BU89) 0.1
CTSZ (UniProt Q9UBR2) 0.13
EFL1 (UniProt Q7Z2Z2) -0.06
FAM117B (UniProt Q6P1L5) 0.009
EIF2S3 (UniProt P41091) -0.051
DNM2 isoform 4 (UniProt P50570) -0.257
EVC2 (UniProt Q86UK5) -0.104
DDX5 (UniProt P17844) -0.019
CUX1 isoform 3 (UniProt P39880) 0.016
DCAF13 (UniProt Q9NV06) 0.061
EXOC5 (UniProt O00471) 0.002
DCUN1D1 (UniProt Q96GG9) -0.023
DDOST (UniProt P39656) -0.014
E2F4 (UniProt Q16254) 0.02
FAM3A (UniProt P98173) 0.023
FADS1, A0A0A0MR51 0.055
DCTPP1 (UniProt Q9H773) -0.008
ELF1 (UniProt P32519) -0.082
DIAPH1 (UniProt O60610) 0.1
CYB561A3 isoform 2 (UniProt Q8NBI2) 0.315
EFCAB14 (UniProt O75071) 0.001
CYP24A1 (UniProt Q07973) 0.019
DNM2 (UniProt P50570) -0.017
DCAF12 (UniProt Q5T6F0) 0.025
DYNC1I2 isoform 5 (UniProt Q13409) 0.038
FAM50A (UniProt Q14320) -0.006
DDB1 (UniProt Q16531) 0.001
DBT (UniProt P11182) 0.025
DDX39A (UniProt O00148) 0.022
ERCC2 (UniProt P18074) 0.154
EXOSC10 (UniProt Q01780) 0.1
FAM122A (UniProt Q96E09) -0.012
CTSL (UniProt P07711) 0.091
DTYMK (UniProt P23919) 0.013
